Compound activity (PubChem BioAssay)
An excerpt weighted towards active compounds, which were near 4.2% of everything screened.
TIM10 inh = growth inhibitors of TIM10 yeast strain; S. cerevisiae TIM10 strain growth, BacTiter-Glo luminescence, 24 h; inhibition, % at 10 µM; actives 1.4% (n = 330,000);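 active = inhibition of 40% or more at the single tested concentration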;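 also: wild-type TIM10 isogenic control strain grown at permissive 25 °C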
V-ATPase pHluor = regulators of yeast V-ATPase proton transport | S. cerevisiae, pHLuorin cytosolic pH fluorescence | response, % at 10 µM | actives 0.37% (n = 350,000) | AID 504577; in the data active = response mostly above about 7.3%, no sharp cut-off; inactive = mostly below about 5.4%; also: actives read high
tim10-1 inh = inhibits growth of tim10-1 mutant yeast; S. cerevisiae tim10-1 ts strain growth, BacTiter-Glo, 24 h; inhibition, % at 20 µM; actives 2.2% (n = 330,000); AID 463190;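 active = inhibition of at least 40%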;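 also: mutant grown at 25 °C; 0% = DMSO wells with yeast and 100% = wells holding no yeast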
tim23-1 inh = tim23-1 yeast growth inhibition; S. cerevisiae tim23-1 growth, BacTiter-Glo luminescence, 24 h; inhibition, % at 20 µM; actives 1.3% (n = 330,000); AID 463212;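 active = growth inhibition of the mutant yeast at or above 50%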;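 also: temperature-sensitive mutant grown at 25 °C; plate controls were DMSO-treated mutant yeast for no effect and medium wells lacking yeast for full effect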
NALP3 yeast inh = blocks the NALP3 inflammasome reconstituted in yeast; actives 0.39% (n = 330,000); Yeast reconstituted NLRP3/ASC/caspase-1, beta-gal luminescence, 24 h; AID 2825; inhibition, % at 10 µM;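 active = inhibition of 50% or more; inactive = inhibition below 50%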;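 also: plate controls were induced DMSO wells for no effect and uninduced yeast grown without galactose for full effect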
NALP1 yeast inh = inhibitors of NALP1 inflammasome in yeast; S. cerevisiae NALP1/ASC/caspase-1 growth, X-gal OD620, 72 h; inhibition, % at 10 µM; actives 0.61% (n = 280,000); in the data active = inhibition mostly above about 24%, no sharp cut-off; inactive = mostly below about 32%
An asterisk follows results filed as active; · = not tested or not shown.

SMILES	TIM10 inh	V-ATPase pHluor	tim10-1 inh	tim23-1 inh	NALP3 yeast inh	NALP1 yeast inh
CC(C)(C)C(=O)OCc1nc(-c2ccc(C(F)(F)F)cc2)cs1	19	21*	21	0	20	6
CCn1c(COc2ccc(Cl)cc2)nnc1SCC(=O)Nc1ccc2c(c1)OCCO2	-20	-2	6	-17	4	38*
C[C@@H]([C@@H](O)c1ccccc1)N(C)C(=O)C(N)Cc1ccccc1 (stereo partly specified)	-12	26*	2	-16	-2	26
CNc1c([N+](=O)[O-])cnn1-c1ccccc1F	1	2	-1	-3	-5	14
Cc1ccc(C(=O)O/N=C(\N)c2ccc(Br)cc2)cc1	23	5	-25	21	21	6
CC(C)CC1(C)NC(=O)N(CC(=O)Nc2ccc3c(c2)CCC3)C1=O (stereo unspecified)	-7	0	-3	1	16	3
O=C(/C=C/c1cccs1)c1ccc([N+](=O)[O-])cc1	6	-1	17	31	8	43*
CCn1c(SCc2cccc(F)c2)nc2c(c1=O)SCC2	-10	-2	15	4	3	10
O=C(C1=C[C@H](C2CCCCC2)C[C@H](OCc2ccc(CO)cc2)O1)N1CCN(Cc2ccc3c(c2)OCO3)CC1	-4	-1	11	0	7	11
COc1ccc(Nc2nnc(SCc3cc([N+](=O)[O-])cc4c3OCOC4)s2)cc1	7	0	8	-17	-1	44*
COc1ccc(NC2CCCCC2NS(=O)(=O)c2ccc(C)cc2)cc1 (stereo unspecified)	22	21*	31	32	3	21
CCc1nc2ccccc2n1CC1CC1(Cl)Cl (stereo unspecified)	-29	3	8	7	-17	37*
Cc1ccc(CCNC(=O)CCNS(=O)(=O)c2ccc3c(c2)c(=O)n(C)c(=O)n3C)cc1	-7	20*	8	-4	2	7
O=C1CCN(Cc2ccccc2)C(=O)N1c1ccccc1	-10	-2	-9	0	9	7
CCN(CC)CC#CCC(C)(c1ccccc1)c1ccccc1	17	3	7	5	26	31*
Cc1cccc2sc(NC(=O)C3CC3)nc12	12	1	6	26	14	13
O=C(CCn1cnnn1)Nc1ccc(Cl)cc1Cl	2	2	3	-3	-5	-2
O=C1c2ccccc2NC(c2ccco2)N1O (stereo unspecified)	10	0	0	2	21	1
CSc1ccc(CN2CCc3c([nH]c4ccccc34)C2)cc1	33	-1	15	9	13	31
C[C@H](CO)N1C[C@H](C)[C@@H](CN(C)S(=O)(=O)c2cccs2)Oc2c(NC(=O)c3ccncc3)cccc2C1=O	-6	-1	-4	12	5	·
COC(=O)C(CC(=O)c1ccc(C)cc1)n1cccn1 (stereo unspecified)	0	0	12	-4	12	1
COc1ccc(C(=O)/C(C)=N/O)cc1OC	14	0	13	13	14	9
O=C1NCC(c2ccccc2)C1C(=O)N/N=C/c1ccc(Cl)s1 (stereo unspecified)	9	-1	27	17	-15	37*
Nc1c(Cl)ncnc1N/N=C/c1ccccn1	·	·	·	·	·	94*
Cc1cc(OC(=O)c2ccccc2C)c([N+](=O)[O-])c(=O)[nH]1	0	-1	-11	-5	6	-12
SMILES	TIM10 inh	V-ATPase pHluor	tim10-1 inh	tim23-1 inh	NALP3 yeast inh	NALP1 yeast inh
O=C(CCC(=O)c1cccs1)Nc1ccccc1F	3	19*	11	7	20	-9
CCC(C(=O)OCC(=O)N(CCOC)c1c(N)n(Cc2ccccc2)c(=O)[nH]c1=O)c1ccccc1 (stereo unspecified)	11	1	6	6	13	33*
Cc1ccc(CNC(=O)c2csc3c2CCCCC3)cc1	1	6	5	-29	0	43*
N/C(=N\OC(=O)/C=C/c1ccccc1Cl)c1ccncc1	13	1	-8	27	-38	5
COc1cc(/C=C(\C#N)C(=O)Nc2ccccc2)ccc1OCCN1CCOCC1	8	-3	4	22	19	27
C=CCN1C(=O)/C(=C\c2ccc(OC(=O)c3ccco3)c(OC)c2)SC1=S	21	-1	21	2	-7	30*
COc1ccc(C2/C=C\CC(NC(=O)OCC3c4ccccc4-c4ccccc43)CC(=O)N2Cc2ccccc2F)cc1 (stereo unspecified)	-2	2	11	31	·	·
